Common to all, as to experiment: DAPPL (digital affinity profiling via proximity ligation, sequencing); 10 mM Tris-HCl pH 7.5, 50 mM NaCl, 1 mM DTT, 4% glycerol, room temperature, 30 min; GST-TFs on glutathione beads, 16-mer random dsDNA library, 0.1% formaldehyde crosslink after washing; high values mean tight binding
One assay deals with T1, FEV (Homo sapiens, UniProt Q99581 1-238).
T1 sequence: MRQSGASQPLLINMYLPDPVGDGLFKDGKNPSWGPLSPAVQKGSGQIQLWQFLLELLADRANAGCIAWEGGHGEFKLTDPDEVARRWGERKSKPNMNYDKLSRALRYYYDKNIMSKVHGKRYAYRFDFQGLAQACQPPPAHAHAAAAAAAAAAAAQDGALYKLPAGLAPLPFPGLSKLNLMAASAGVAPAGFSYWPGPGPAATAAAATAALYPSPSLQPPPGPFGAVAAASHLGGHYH
As to conditions: protein: recombinant; tags: N-terminal GST; dsDNA, one strand shown. The procedure, abridged: (§1)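 After expression in yeast as GST fusions, human transcription factors were bound to glutathione beads, DNA-barcoded and mixed with a tag-only sample. The pools were incubated with 200 nmole of a 16-mer random double-stranded DNA library in Tris/NaCl/DTT/glycerol buffer (30 min, room temperature), washed and crosslinked with 0.1% formaldehyde. Proximity ligation with BsaI/T4 ligase ran for 1 h at 37 °C, before PCR amplification and sequencing on an Illumina NextSeq500. Binding signal is a hexamer's read frequency for a factor divided by its frequency for the tag-only sample.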

The target in a further assay is ETV5 (Homo sapiens, UniProt P41161 1-510). As to conditions: protein: recombinant; tags: N-terminal GST; dsDNA, one strand shown. The essentials:
as §1

The target in another assay is HSF1 (Homo sapiens, UniProt Q00613 1-529). To be noted: protein: recombinant; tags: N-terminal GST; chain copies: 3; dsDNA, one strand shown. The essentials:
as §1

The next assay addresses T2, SPIC (Homo sapiens, UniProt Q8N5J4 1-248).
T2 sequence: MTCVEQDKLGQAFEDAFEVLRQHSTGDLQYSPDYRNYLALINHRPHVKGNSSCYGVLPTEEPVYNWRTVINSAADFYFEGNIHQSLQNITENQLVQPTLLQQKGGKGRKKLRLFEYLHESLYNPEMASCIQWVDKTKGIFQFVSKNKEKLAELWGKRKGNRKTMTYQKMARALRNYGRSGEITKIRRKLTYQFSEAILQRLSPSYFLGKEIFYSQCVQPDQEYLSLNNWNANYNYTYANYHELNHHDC
To be noted: protein: recombinant; tags: N-terminal GST; dsDNA, one strand shown. The procedure, abridged:
as §1

The next assay has as its target ELF4 (Homo sapiens, UniProt Q99607 1-663). As to conditions: protein: recombinant; tags: N-terminal GST; dsDNA, one strand shown. The essentials:
as §1

For another assay, the target named is T3, ELK4 (Homo sapiens, UniProt P28324-2 1-405).
T3 sequence: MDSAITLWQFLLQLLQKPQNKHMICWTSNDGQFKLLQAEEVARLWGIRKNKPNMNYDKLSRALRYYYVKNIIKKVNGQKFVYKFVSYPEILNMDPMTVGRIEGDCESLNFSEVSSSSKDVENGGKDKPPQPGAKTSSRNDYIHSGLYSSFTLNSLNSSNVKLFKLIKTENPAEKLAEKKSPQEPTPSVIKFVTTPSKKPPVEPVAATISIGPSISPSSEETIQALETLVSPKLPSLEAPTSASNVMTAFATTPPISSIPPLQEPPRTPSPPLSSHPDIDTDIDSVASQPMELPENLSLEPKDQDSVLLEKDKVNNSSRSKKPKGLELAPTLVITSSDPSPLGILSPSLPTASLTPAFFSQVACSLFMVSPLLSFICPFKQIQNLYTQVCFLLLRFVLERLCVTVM
To be noted: protein: recombinant; tags: N-terminal GST; dsDNA, one strand shown. The procedure, abridged:
as §1

The target of another assay is T4, ETV2 (Homo sapiens, UniProt O00321 1-342).
T4 sequence: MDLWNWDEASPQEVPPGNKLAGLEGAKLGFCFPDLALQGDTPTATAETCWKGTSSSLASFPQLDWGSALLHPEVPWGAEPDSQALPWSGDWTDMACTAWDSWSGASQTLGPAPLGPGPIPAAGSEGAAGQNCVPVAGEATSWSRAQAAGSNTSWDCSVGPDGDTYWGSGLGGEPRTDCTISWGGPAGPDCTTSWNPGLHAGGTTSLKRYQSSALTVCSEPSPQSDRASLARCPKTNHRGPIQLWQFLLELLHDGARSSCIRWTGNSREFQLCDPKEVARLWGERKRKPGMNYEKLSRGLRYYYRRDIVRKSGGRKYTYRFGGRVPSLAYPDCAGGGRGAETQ
As to conditions: protein: recombinant; tags: N-terminal GST; dsDNA, one strand shown. The procedure, abridged: as §1

Another assay deals with T5, ELF3 (Homo sapiens, UniProt P78545 1-371).
T5 sequence: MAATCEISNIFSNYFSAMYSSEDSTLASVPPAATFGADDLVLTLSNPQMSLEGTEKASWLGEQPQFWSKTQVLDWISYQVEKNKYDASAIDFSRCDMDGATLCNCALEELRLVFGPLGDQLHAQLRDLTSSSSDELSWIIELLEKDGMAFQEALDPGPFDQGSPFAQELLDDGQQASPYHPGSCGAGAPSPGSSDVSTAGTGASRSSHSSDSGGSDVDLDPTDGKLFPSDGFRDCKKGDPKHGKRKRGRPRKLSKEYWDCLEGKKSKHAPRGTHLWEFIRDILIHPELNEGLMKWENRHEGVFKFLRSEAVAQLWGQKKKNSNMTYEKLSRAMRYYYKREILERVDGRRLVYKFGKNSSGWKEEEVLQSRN
As to conditions: protein: recombinant; tags: N-terminal GST; dsDNA, one strand shown. The essentials:
as §1

The target in the next assay is CRX (Homo sapiens, UniProt O43186 1-299). To be noted: protein: recombinant; tags: N-terminal GST; dsDNA, one strand shown. The procedure, abridged:
as §1

For the next assay, the target named is ETV1 (Homo sapiens, UniProt P50549 1-477). As to conditions: protein: recombinant; tags: N-terminal GST; dsDNA, one strand shown. The procedure, abridged:
as §1

A further assay addresses T6, ERF (Homo sapiens, UniProt P50548 1-548).
T6 sequence: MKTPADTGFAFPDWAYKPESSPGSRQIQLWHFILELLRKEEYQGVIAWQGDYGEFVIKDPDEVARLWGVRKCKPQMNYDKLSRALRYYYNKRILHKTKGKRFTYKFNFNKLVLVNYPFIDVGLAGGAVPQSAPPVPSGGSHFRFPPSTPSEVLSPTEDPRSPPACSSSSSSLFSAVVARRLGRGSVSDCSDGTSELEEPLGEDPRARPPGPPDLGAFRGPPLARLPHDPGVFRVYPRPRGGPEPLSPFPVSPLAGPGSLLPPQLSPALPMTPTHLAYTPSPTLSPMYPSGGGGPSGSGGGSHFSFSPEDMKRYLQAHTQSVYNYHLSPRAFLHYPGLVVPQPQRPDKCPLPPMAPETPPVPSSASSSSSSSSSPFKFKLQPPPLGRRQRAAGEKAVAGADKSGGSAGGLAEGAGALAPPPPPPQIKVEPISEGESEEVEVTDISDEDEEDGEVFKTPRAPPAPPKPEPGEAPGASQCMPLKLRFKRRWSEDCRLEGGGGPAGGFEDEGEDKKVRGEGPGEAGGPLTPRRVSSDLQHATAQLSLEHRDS
As to conditions: protein: recombinant; tags: N-terminal GST; dsDNA, one strand shown. The procedure, abridged:
as §1

The next assay has as its target T7, ETV3L (Homo sapiens, UniProt Q6ZN32 1-361).
T7 sequence: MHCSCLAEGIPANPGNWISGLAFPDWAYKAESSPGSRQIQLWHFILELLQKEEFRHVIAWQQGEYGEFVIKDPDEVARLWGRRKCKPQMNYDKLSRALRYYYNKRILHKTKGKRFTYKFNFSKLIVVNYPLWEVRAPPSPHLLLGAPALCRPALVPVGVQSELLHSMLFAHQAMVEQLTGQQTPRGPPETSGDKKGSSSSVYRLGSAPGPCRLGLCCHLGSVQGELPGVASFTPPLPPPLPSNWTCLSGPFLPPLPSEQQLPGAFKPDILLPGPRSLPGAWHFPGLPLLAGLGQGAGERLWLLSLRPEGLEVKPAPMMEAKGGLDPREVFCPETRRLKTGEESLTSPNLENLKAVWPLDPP
To be noted: protein: recombinant; tags: N-terminal GST; dsDNA, one strand shown. The procedure, abridged:
as §1

A further assay has as its target T8, ETS2 (Homo sapiens, UniProt P15036 1-469).
T8 sequence: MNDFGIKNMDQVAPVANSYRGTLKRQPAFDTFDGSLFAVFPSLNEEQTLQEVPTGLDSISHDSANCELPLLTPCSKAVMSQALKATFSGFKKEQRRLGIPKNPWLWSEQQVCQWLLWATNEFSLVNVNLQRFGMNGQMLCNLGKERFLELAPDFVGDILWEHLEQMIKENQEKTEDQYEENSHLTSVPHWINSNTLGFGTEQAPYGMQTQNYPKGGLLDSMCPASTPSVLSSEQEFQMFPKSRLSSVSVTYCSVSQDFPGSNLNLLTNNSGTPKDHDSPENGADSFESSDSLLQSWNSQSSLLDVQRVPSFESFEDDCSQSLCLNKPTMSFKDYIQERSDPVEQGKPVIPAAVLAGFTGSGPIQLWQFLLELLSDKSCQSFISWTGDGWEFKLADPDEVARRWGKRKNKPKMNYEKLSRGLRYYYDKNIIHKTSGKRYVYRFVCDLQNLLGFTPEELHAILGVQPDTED
To be noted: protein: recombinant; tags: N-terminal GST; dsDNA, one strand shown. The procedure, abridged:
as §1

In a further assay the target is T9, SPDEF (Homo sapiens, UniProt O95238 1-335).
T9 sequence: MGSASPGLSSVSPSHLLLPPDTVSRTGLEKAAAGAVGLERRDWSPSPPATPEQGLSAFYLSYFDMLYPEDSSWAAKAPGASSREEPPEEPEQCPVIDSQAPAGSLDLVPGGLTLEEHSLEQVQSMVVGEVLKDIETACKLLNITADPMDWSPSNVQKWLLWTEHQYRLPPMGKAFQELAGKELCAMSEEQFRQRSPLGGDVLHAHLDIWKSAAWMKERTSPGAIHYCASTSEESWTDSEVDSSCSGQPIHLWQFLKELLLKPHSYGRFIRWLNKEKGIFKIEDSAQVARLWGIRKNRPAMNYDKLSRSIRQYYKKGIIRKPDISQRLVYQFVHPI
To be noted: protein: recombinant; tags: N-terminal GST; dsDNA, one strand shown. The essentials: as §1

The target of the next assay is T10, ETV7 (Homo sapiens, UniProt Q9Y603 1-341).
T10 sequence: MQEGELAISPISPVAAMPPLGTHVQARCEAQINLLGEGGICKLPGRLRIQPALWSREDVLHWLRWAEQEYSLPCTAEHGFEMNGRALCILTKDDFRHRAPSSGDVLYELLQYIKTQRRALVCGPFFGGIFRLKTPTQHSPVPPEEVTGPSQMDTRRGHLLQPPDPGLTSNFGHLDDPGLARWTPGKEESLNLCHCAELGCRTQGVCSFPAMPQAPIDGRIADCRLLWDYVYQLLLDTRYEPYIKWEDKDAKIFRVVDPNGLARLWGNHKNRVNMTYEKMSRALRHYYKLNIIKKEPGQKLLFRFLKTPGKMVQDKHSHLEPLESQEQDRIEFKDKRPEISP
To be noted: protein: recombinant; tags: N-terminal GST; dsDNA, one strand shown. The essentials: as §1

For the next assay, the target named is T11, ELF5 (Homo sapiens, UniProt Q9UKW6-2 1-255).
T11 sequence: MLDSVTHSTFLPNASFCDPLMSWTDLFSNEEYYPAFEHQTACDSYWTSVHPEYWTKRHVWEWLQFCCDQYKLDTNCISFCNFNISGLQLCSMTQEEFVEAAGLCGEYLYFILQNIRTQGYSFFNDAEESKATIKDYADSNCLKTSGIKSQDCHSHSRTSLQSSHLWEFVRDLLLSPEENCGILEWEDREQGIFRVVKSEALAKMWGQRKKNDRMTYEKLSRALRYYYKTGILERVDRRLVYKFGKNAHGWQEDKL
To be noted: protein: recombinant; tags: N-terminal GST; dsDNA, one strand shown. The essentials: as §1

The next assay has as its target T12, ETV3 (Homo sapiens, UniProt P41162-2 1-143).
T12 sequence: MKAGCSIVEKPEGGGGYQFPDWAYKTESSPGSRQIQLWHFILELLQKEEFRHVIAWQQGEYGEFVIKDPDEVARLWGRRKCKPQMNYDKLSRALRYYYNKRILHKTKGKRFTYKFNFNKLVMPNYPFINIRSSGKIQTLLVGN
As to conditions: protein: recombinant; tags: N-terminal GST; dsDNA, one strand shown. The essentials: as §1

Another assay deals with ETV6 (Homo sapiens, UniProt P41212 1-452). To be noted: protein: recombinant; tags: N-terminal GST; dsDNA, one strand shown. The essentials:
as §1

ETV1, sequence (P50549 whole entry): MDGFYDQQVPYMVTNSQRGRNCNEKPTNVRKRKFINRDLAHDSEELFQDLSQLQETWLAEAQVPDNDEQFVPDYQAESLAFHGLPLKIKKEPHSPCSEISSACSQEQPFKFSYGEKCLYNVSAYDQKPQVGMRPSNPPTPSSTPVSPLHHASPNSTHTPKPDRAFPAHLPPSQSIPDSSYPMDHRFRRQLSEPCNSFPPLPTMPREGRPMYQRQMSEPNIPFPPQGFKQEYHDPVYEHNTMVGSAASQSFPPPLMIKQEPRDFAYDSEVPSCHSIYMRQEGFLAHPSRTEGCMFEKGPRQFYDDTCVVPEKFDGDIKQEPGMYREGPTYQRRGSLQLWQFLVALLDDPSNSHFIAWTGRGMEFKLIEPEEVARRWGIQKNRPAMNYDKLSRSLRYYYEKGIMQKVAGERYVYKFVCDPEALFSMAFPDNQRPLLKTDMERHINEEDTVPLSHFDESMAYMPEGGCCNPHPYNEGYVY
CRX, sequence (O43186 whole entry): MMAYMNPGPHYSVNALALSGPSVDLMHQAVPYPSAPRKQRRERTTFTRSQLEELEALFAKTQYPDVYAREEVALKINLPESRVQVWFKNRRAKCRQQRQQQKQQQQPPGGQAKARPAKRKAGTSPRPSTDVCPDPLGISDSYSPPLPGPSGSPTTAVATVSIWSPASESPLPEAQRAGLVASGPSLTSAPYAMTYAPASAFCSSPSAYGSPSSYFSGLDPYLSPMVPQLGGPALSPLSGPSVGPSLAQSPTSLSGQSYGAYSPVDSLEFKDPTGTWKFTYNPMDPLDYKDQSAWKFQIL
HSF1, sequence (Q00613 whole entry): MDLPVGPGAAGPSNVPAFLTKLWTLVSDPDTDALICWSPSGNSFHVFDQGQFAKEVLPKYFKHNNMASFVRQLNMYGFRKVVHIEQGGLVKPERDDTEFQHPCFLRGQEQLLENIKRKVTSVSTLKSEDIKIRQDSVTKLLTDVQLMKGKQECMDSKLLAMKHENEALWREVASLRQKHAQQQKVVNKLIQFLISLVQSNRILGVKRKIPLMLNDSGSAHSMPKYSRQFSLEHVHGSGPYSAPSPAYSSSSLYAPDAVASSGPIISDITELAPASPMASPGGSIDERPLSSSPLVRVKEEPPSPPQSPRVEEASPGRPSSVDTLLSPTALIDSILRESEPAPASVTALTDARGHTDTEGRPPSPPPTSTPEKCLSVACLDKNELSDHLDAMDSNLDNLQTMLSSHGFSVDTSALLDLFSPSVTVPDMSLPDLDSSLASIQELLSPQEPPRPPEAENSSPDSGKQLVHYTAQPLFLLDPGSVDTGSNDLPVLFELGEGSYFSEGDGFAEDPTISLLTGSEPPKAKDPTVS
ETV6, sequence (P41212 whole entry): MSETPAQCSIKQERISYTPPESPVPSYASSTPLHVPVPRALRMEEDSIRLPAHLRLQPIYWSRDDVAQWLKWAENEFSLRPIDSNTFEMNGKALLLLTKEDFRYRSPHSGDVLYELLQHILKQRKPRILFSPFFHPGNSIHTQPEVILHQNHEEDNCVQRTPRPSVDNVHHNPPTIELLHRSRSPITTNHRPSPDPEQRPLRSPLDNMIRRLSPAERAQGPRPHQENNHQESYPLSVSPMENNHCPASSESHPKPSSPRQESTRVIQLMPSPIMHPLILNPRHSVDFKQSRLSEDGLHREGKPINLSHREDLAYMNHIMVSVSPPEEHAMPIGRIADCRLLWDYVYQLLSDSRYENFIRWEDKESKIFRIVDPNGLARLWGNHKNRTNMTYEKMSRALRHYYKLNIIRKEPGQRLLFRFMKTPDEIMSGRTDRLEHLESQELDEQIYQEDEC
ETV5, sequence (P41161 whole entry): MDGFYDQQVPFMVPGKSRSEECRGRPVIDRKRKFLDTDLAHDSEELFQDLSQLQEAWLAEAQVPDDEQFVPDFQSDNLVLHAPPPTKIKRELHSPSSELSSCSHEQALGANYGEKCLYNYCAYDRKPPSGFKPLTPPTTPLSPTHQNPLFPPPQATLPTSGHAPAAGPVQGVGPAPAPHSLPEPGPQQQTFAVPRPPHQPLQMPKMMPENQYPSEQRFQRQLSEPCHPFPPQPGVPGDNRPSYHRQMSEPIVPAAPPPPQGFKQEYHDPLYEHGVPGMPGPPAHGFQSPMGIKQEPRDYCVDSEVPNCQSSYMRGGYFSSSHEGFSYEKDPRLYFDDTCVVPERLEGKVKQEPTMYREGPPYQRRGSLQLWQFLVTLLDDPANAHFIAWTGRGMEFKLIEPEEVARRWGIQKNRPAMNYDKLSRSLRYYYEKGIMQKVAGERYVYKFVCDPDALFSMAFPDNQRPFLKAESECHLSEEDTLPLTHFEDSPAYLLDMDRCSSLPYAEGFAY
ELF4, sequence (Q99607 whole entry): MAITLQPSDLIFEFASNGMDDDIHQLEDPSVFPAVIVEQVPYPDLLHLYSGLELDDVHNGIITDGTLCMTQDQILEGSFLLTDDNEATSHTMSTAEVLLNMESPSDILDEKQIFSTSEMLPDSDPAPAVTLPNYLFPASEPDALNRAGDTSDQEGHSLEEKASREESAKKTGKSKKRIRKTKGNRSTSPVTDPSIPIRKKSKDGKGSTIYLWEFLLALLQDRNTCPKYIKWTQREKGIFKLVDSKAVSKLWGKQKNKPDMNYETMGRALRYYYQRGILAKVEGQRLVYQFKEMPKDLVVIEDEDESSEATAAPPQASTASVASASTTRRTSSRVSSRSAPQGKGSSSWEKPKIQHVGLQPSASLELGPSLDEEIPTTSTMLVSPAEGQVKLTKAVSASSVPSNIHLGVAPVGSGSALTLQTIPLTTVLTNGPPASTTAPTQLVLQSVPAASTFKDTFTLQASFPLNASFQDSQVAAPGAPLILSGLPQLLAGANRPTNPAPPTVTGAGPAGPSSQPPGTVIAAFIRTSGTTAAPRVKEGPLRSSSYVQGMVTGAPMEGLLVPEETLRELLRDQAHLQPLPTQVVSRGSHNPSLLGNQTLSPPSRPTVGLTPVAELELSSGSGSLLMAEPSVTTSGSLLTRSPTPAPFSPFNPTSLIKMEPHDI

As to ATGAAT, the binding signal with FEV is 1.07 fold enrichment (6-mer frequency, TF over GST control); with ETV5, 1.1 fold enrichment (6-mer frequency, TF over GST control); in the assay with HSF1 it was 1.19 fold enrichment (6-mer frequency, TF over GST control); in the assay with SPIC, 1.31 fold enrichment (6-mer frequency, TF over GST control); with ELF4, 1.14 fold enrichment (6-mer frequency, TF over GST control); with ELK4, 1.13 fold enrichment (6-mer frequency, TF over GST control). For the same sequence, the binding signal with ETV2 is 1.04 fold enrichment (6-mer frequency, TF over GST control); with ELF3, 1.08 fold enrichment (6-mer frequency, TF over GST control); with CRX, 1.2 fold enrichment (6-mer frequency, TF over GST control); with ETV1, 1.16 fold enrichment (6-mer frequency, TF over GST control); with ERF, 1.16 fold enrichment (6-mer frequency, TF over GST control); with ETV3L it was 1.14 fold enrichment (6-mer frequency, TF over GST control). The binding signal in the assay with ETS2 was 1.17 fold enrichment (6-mer frequency, TF over GST control); with SPDEF, 1.06 fold enrichment (6-mer frequency, TF over GST control); in the assay with ETV7, 1.19 fold enrichment (6-mer frequency, TF over GST control); with ELF5, 1.09 fold enrichment (6-mer frequency, TF over GST control); in the assay with ETV3 it was 1.2 fold enrichment (6-mer frequency, TF over GST control); with ETV6 it was 1.15 fold enrichment (6-mer frequency, TF over GST control).
